Inconclusive results are not listed. Values without a mark were called inactive. Activity calls are given as the source filed them. Calls follow the shape of the dose curve; as a rule, active = well fitted cell-killing curve with a large enough effect; inconclusive = small, poorly fitted or top-dose-only effect; inactive = flat fitted curve, though single readings scatter.

These results are taken from PubChem BioAssay (NCATS).
Potency is read from the fitted curve at half-maximal effect.

The nature of this assay: Cell Viability - LYMP2-024 (AID 988). Also: nearly all actives have a fitted effect of over 60% in size.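 As to activity change, negative = cytotoxicity: plate controls were DMSO only for no effect and 92 µM tetraoctylammonium bromide for full effect.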 The settings on record: LYMP2-024 lymphoblastoid cell viability; series mostly up to 92.2 µM; activity change, negative = cytotoxicity: at the top concentration. From the text:
NIH Chemical Genomics Center [NCGC]
NIH Molecular Libraries Screening Centers Network [MLSCN]
National Institutes of Environmental Health Sciences [NIEHS]
National Toxicology Program [NTP]
We have developed a 1536-well cell-based assay for quantitative high throughput screening (qHTS) against a number of cell lines to determine in vitro cytotoxicity of small molecules. This particular assay uses a human lymphoblastoid cell line (LYMP2-024) purchased from Coriell Institute for Medical Research.
NCGC Assay Protocol Summary:
The CellTiter-Glo luminescent cell viability assay (Promega) is a homogeneous method to measure the number of viable cells in culture. The end point readout of this assay is based on quantitation of intracellular ATP, an indicator of metabolic activity, using the luciferase reaction. Luciferase catalyzes the oxidation of beetle Luciferin to oxyluciferin and light in the presence of ATP. The luminescent signal is proportional to amount of ATP present.
Using the CellTiter-Glo luminescent cell viability assay, the amount of cellular ATP was measured in the lymphoblastoid cell line with complete culture medium following compound treatment for 24 hours. The assay was performed in opaque white Kalypsys 1536-well plates. In the screen, tetraoctylammonium bromide was used as positive control. Library compounds were measured for their ability to cause acute toxicity in the cell line, as reflected by a decrease in intracellular ATP levels, in a concentration-dependent manner. […] AC50 values were determined from concentration-response data modeled with the standard Hill equation.
qHTS protocol for CellTiter Glo lymphoblastoid cellular assay
[Step] [Parameter] [Value] [Description]
1. Reagent; 5 uL; 2500 lymphoblastoid cells/well
2. Time; 5 hr; 37 C incubation
4. Controls; 23 nL; Tetraoctylammonium bromide 6.4pM to 92 uM
5. Time; 24 hr; 37 C incubation
6. Reagent; 5 uL; CellTiter Glo reagent
7. Time; 30 min; Room Temperature
8. Detection; Luminescence; Viewlux plate reader
Keywords: cell viability, cytotoxicity, lymphoblastoid cell line, luminescence, NTPHTS, NTPHTS_NCGC, NIEHS, DSSTox, MLSMR, MLSCN, NIH Roadmap, qHTS, NCGC
As for `O=C1NC(=O)C(c2ccccc2)(c2ccccc2)N1`, the “activity change, negative = cytotoxicity” value is -6.66%. `CC1=C(/C=C/C(C)=C/C=C/C(C)=C/C(=O)Nc2ccc(O)cc2)C(C)(C)CCC1`: the Potency is 39.8 µM (active). Turning to `CCCCC1C(=O)N(c2ccccc2)N(c2ccccc2)C1=O`, the “activity change, negative = cytotoxicity” value is -1.16%. For `O=C(O)c1cc(O)c2c(c1)C(=O)c1cccc(O)c1C2=O`, the “activity change, negative = cytotoxicity” value is -12%.

For `CC(=O)O[C@]1(C(C)=O)CC[C@H]2[C@@H]3C=C(Cl)C4=CC(=O)[C@@H]5C[C@@H]5[C@]4(C)[C@H]3CC[C@@]21C`, the “activity change, negative = cytotoxicity” value was -29.8%. On to `O=C(O)Cc1cccc2ccccc12`, for which the “activity change, negative = cytotoxicity” value is -2.19%. Regarding `O=c1[nH]cnc2c1ncn2[C@H]1CC[C@@H](CO)O1`, the “activity change, negative = cytotoxicity” value is -1.43%. Consider `O=c1c(O)c(-c2ccc(O)cc2)oc2cc(O)cc(O)c12`, for which the “activity change, negative = cytotoxicity” value is -7.22%.

For `CCCNC(=O)NS(=O)(=O)c1ccc(Cl)cc1`, the “activity change, negative = cytotoxicity” value is -12.6%. For the molecule `O=c1c(-c2ccc(O)cc2)coc2cc(O)ccc12`, the “activity change, negative = cytotoxicity” value was -11.7%. Take `CC/C(=C(\c1ccccc1)c1ccc(OCCN(C)C)cc1)c1ccccc1`: the Potency was 50.1 µM (active). Regarding `CC(=O)c1ccc(S(=O)(=O)NC(=O)NC2CCCCC2)cc1`, the “activity change, negative = cytotoxicity” value was -15.7%.

Consider `CN(C)CCC(c1ccccc1)c1ccccn1` (centres undefined), for which the “activity change, negative = cytotoxicity” value is -4.98%. As to `CCn1cc(C(=O)O)c(=O)c2ccc(C)nc21`, the “activity change, negative = cytotoxicity” value is 7.48%.
